Measured values published in the supplement of paper PMC11738630.

System: Salmonella enterica serovar Typhimurium 14028s
Assay: approximate change in surviving CFU after surface colonization relative to water-only control (log10 CFU/mL change); higher = more surviving bacteria (less inhibition of surface colonization)
Conditions: not stated (Biolog proprietary concentration), surface: plastic 96-well plate, 20-24 h at 25 °C

`O=C(O)[C@@H](O)[C@H](O)C(=O)O` [D-Tartaric Acid] was tested, and the “approximate change in surviving CFU (log10)” value (from here on “approximate change … (log10)”) (Biolog plate: PM2, Biolog well: F11) was 0.944.

For `CC(=O)C(C)O` (centres undefined) [3-Hydroxy-2-Butanone], the “approximate change … (log10)” value (Biolog plate: PM2, Biolog well: H12) was -0.15.

For `N` [Ammonia], the “approximate change … (log10)” value (Biolog plate: PM3, Biolog well: A2) was 0.0644.

`N[C@@H](Cc1ccc(O)cc1)C(=O)O` [L-Tyrosine] was tested, and the “approximate change … (log10)” value (Biolog plate: PM3, Biolog well: C1) was 0.3.

In the case of `NO` [Hydroxylamine], the “approximate change … (log10)” value (Biolog plate: PM3, Biolog well: D4) is reported as -0.687.

`CCCCN` [N-Butylamine] was tested, and the “approximate change … (log10)” value (Biolog plate: PM3, Biolog well: D7) was -2.12.

With `N[C@@H]1C(O)O[C@H](CO)[C@@H](O)[C@@H]1O` (stereo partly drawn) [D-Mannosamine] the “approximate change … (log10)” value (Biolog plate: PM3, Biolog well: E10) was -1.09.

For `CC(=O)N[C@@H]1C(O)O[C@H](CO)[C@@H](O)[C@@H]1O` (stereo partly drawn) [N-Acetyl-D-Mannosamine], the “approximate change … (log10)” value (Biolog plate: PM3, Biolog well: F1) was 0.15.

With `Nc1nc2[nH]cnc2c(=O)[nH]1` [Guanine] the “approximate change … (log10)” value (Biolog plate: PM3, Biolog well: F6) was -2.83.

For `OC[C@H]1O[C@@H](n2cnc3c(O)nc(O)nc32)[C@H](O)[C@@H]1O` [Xanthosine], the “approximate change … (log10)” value (Biolog plate: PM3, Biolog well: G2) was 0.751.

For `O=C1NC(=O)C(=O)C(=O)N1` [Alloxan], the “approximate change … (log10)” value (Biolog plate: PM3, Biolog well: G4) was -3.16.

In the case of `O=C1NC(=O)C(=O)N1` [Parabanic Acid], the “approximate change … (log10)” value (Biolog plate: PM3, Biolog well: G6) is reported as -2.58e-05.

`C[C@H](N)C(=O)N[C@@H](CC(=O)O)C(=O)O` was tested, and the “approximate change … (log10)” value (Biolog plate: PM3, Biolog well: H1) was 0.58.

With `CSCC[C@H](NC(=O)CN)C(=O)O` the “approximate change … (log10)” value (Biolog plate: PM3, Biolog well: H11) was -0.558.

In the case of `O[C@@H]1[C@@H](O)[C@@H](O)CO[C@H]1O` [L-Arabinose], the “approximate change … (log10)” value (Biolog plate: PM1, Biolog well: A2) is reported as 0.837.

For `O=C(O)[C@@H](O)[C@@H](O)[C@H](O)[C@@H](O)C(=O)O` [D-Saccharic Acid], the “approximate change … (log10)” value (Biolog plate: PM1, Biolog well: A4) was 0.708.

For `OC[C@@H](O)[C@@H](O)[C@H](O)[C@@H](O)CO` [D-Sorbitol], the “approximate change … (log10)” value (Biolog plate: PM1, Biolog well: B2) was 1.61.

With `C[C@H](O)[C@@H](O)[C@@H](O)[C@H](O)C=O` [L-Fucose] the “approximate change … (log10)” value (Biolog plate: PM1, Biolog well: B4) was 1.33.

`O=C[C@H](O)[C@@H](O)[C@H](O)[C@H](O)COP(=O)(O)O` [D-Glucose-6-Phosphate] was tested, and the “approximate change … (log10)” value (Biolog plate: PM1, Biolog well: C1) was 1.22.
